Data: PubChem BioAssay
Active and inactive are the calls of the source.

Columns and labels:
Albumin (Bos taurus) = Albumin (Bos taurus) (UniProt P02769); assay: bovine serum albumin binders on microarray, profiling panel, artefact control for SMM control protein annotation, biochemical, small-molecule microarray, Alexa647 label, 635/667 nm fluorescence (AID 1118); settings: BSA-A647 binding, fluorescence 635 nm, higher = more signal;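 note: score merges 667 nm emission intensity and signal-to-noise per printed compound spot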
Chain of Albumin (Bos taurus) (P02769 whole entry, looked up): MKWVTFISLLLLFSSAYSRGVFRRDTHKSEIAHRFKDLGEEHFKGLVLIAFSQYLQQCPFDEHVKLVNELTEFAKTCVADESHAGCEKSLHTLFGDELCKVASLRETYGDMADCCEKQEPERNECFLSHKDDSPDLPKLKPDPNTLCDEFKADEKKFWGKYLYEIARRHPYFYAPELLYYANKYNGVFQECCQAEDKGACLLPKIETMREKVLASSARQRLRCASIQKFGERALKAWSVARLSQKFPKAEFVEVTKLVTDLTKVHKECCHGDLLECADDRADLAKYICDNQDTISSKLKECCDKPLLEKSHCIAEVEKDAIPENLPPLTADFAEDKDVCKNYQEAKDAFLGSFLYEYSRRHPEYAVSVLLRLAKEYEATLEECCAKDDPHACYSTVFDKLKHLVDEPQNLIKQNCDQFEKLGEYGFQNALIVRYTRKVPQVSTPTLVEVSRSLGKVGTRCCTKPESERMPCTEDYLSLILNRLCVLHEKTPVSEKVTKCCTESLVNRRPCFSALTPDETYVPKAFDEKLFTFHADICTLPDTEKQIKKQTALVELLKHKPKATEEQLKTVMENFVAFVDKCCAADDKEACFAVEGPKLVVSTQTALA

[1] = small-molecule microarray binders of probe aXIP, primary screen, biochemical, NeuroSMM set, 635/667 nm fluorescence (AID 1119); settings: higher = more signal, called active from +8 up or from −8 down;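 note: probe is the protein aXip251-270 applied at 1 µg/mL to compound-printed slides; binding of probe to printed compounds measured as 667 nm fluorescence plus signal to noise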
[2] = small-molecule binders of probe aNOTCH3, primary screen, biochemical, small-molecule microarray, 635/667 nm fluorescence (AID 1120); settings: higher = more signal;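 note: probe is a biotin-tagged antibody raised against NOTCH3 rather than NOTCH3 protein; score merges spot fluorescence near 667 nm with spot signal to noise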
[3] = small-molecule binders of probe aNOTCH2, primary screen, biochemical, small-molecule microarray, 635/667 nm fluorescence (AID 1121); settings: higher = more signal;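 note: score merges feature fluorescence read at 667 nm with its signal to noise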
[4] = biological target: Carbonic anhydrase 2 (Homo sapiens) (UniProt P00918); assay: CAII small-molecule binders, profiling panel, biochemical, small-molecule microarray, Alexa647-labelled CAII (AID 1122); settings: CAII-A647 binding fluorescence, higher = more signal
[5] = COS7 lysate on small-molecule microarray, probe aHis, 635 nm (AID 1123); settings: COS7 cell lysate, fluorescence, higher = more signal;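 note: z-score combines 667nm fluorescence intensity with signal-to-noise per printed compound spot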
[6] = compound binding in COS7 lysate, probe aLAP1, primary screen, cell lysate, small-molecule microarray (AID 1124); settings: probe aLAP1, fluorescence, higher = more signal;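 note: lysate comes from COS7 cells expressing LAP1 and is applied at 0.3 µg/mL; score merges spot fluorescence near 667 nm with signal-to-noise over triplicate slides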
Sam68 (KHDRBS1) = assay: Sam68 small-molecule binders, primary screen, biochemical, small-molecule microarray, 635 nm fluorescence (AID 1125); settings: small-molecule microarray binding, higher = more signal;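 note: score merges 667 nm channel intensity with signal to noise over triplicate slides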
[7] = tested on: Chordin-like protein 2 (CHRDL2); assay: CHRDL2 small-molecule binders, primary screen, biochemical, small-molecule microarray, 635 nm fluorescence (AID 1126); settings: small-molecule microarray binding, fluorescence 635 nm; higher = more signal;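 note: printed compound slides probed with Chrdl2 protein at 4 µg/mL for 1 h at 4 C; score merges 667 nm emission intensity with signal to noise over three replicate slides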
[8] = biological target: Concanavalin-A (Canavalia ensiformis) (UniProt P02866); assay: ConA small-molecule binders, primary screen, artefact control for SMM control protein annotation, biochemical, small-molecule microarray, Alexa647 label, 635 nm (AID 1127); settings: ConA-A647 binding fluorescence, higher = more signal;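 note: z combines 667 nm emission intensity with signal-to-noise across three replicate slides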
Chain of Concanavalin-A (Canavalia ensiformis) (P02866 whole entry, looked up): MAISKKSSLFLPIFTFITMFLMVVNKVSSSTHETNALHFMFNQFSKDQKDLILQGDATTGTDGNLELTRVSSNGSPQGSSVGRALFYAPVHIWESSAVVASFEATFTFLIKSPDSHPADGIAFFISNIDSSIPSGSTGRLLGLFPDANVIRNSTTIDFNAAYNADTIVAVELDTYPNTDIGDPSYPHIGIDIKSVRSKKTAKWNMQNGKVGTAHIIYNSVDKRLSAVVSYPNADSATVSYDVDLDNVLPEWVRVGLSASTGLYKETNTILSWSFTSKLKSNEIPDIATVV

Row | SMILES | composite z-score (Albumin (Bos taurus)) | composite Z-score [1] | composite z-score [2] | composite z-score [3] | composite z-score [4] | composite z-score [5] | composite z-score [6] | composite z-score (Sam68 (KHDRBS1)) | composite z-score [7] | composite z-score [8]
1 | COC(=O)[C@H](Cc1ccccc1)N1CC(C)(OC)O[C@@H](Cc2ccccc2)[C@H]1/C=C/C1CC1 (stereo not given in full) | -0.266 | 0.571 (inactive) | -0.165 | -0.108 | 0.348 | 0.763 | 0.106 | 0.417 | -0.359 | 0.371
2 | O=C1NC(=O)C2C1C=CC(C(O)C1CCCCC1)N2Nc1ccccn1 (stereo not given) | 0.516 | 0.468 (inactive) | 0.0351 | -0.0422 | 0.827 | 1.36 | -0.636 | 0.233 | 0.342 | 0.898
3 | [N-]=[N+]=Nc1ccccc1C[C@]1(C(=O)N2CCCCC2)N=C(c2ccc(OCCCO)cc2)O[C@H]1c1ccccc1 | 0.737 | -0.399 (inactive) | 0.196 | 0.179 | 0.708 | 1.52 | 0.121 | 1.31 | -0.249 | 1.18
4 | O=C1O[C@H](c2ccccc2)[C@H](c2ccccc2)N2[C@H]1[C@@H](C(=O)O)[C@]1(C(=O)Nc3ccccc31)[C@H]2c1ccc(OCCO)cc1 | 1.03 | -0.617 (inactive) | 0.0576 | 0.024 | 0.749 | 1.79 | 0.59 | 1.16 | -0.192 | 0.864
5 | COc1ccc(C(=O)Nc2cccc(CN3C(=O)[C@]4(O[C@H](CC(=O)N(CCO)Cc5ccccc5)[C@@H]([Si](C)(C)c5ccc(OC)cc5)[C@@H]4C)c4ccccc43)c2)cc1 | -0.211 | 0.264 (inactive) | 0.0141 | -0.046 | 0.325 | 1.51 | -0.0351 | 0.775 | 0.972 | 0.762
6 | COC(=O)[C@@]1(Cc2ccccc2)[C@H]2c3cc(C(=O)N(C)C)n(Cc4ccc(Cl)c(C(F)(F)F)c4)c3C[C@H]2CN1C(=O)c1ccccc1 | 0.811 | -0.215 (inactive) | 0.745 | 0.445 | 0.668 | 1.9 | 0.402 | 1.2 | -0.123 | 0.95
7 | CCOC(=O)C[C@H]1[C@H](OC(=O)c2ccc(-c3ccccc3)cc2)[C@@H](NC(=O)c2ccc(-c3ccccc3)cc2)c2cc(OCCCO)ccc2N1C(=O)c1ccccc1 | 0.771 | 0.884 (inactive) | 0.0916 | -0.129 | 0.277 | 0.895 | 0.331 | 1.32 | -0.0105 | 1.06
8 | CN(C)CCCCCCNC(=O)[C@@H]1C[C@@H]2C(=O)N[C@@H](CCCC[N+](C)(C)C)C(=O)N2[C@@H]1c1cccc(OCCO)c1 | 0.792 | 1.88 (inactive) | -0.155 | -0.0495 | 0.321 | 0.617 | 0.98 | -0.311 | -0.0783 | 0.566
9 | CC1C2C(CCCO)=CC(C3C(=O)N(C(N)=O)C(=O)C23)N1Cc1cccc(OC(F)(F)F)c1 (stereo not given) | 1 | 0.649 (inactive) | -0.068 | -0.114 | 0.699 | 1.22 | 0.147 | 1.33 | 0.0627 | -0.0715
10 | CCCN1C(=O)[C@@]2(c3ccc([N+](=O)[O-])cc3)CC(=O)N(C3CCCCC3)[C@@H]2c2ccc(CO)cc21 | -0.328 | 2.02 (inactive) | -0.15 | -0.112 | -0.139 | 0.361 | -0.435 | 0.268 | 0.649 | 0.31
11 | COC(=O)C1=CC(CCCO)=CC(c2ccc(CN3CCCC3)cc2)N(C)C=C1C(=O)OC (stereo not given) | 0.935 | 1.22 (inactive) | -0.105 | 0.0334 | 0.866 | 1.72 | 0.181 | 1 | 0.164 | 0.361
12 | COC(=O)[C@@]1(Cc2ccc(F)cc2)[C@H]2c3cc(C(=O)N4CCCC4)n(Cc4ccc(C(F)(F)F)nc4)c3C[C@H]2CN1C(=O)c1ccccc1 | 1.05 | 0.136 (inactive) | 0.522 | -0.0013 | 0.579 | 3.01 | 0.4 | 1.23 | -1.41 | 0.962
13 | NCCCCCCNC(=O)[C@@H]1C[C@@H]2C(=O)NCC(=O)N2[C@@H]1c1cccc(OCCO)c1 | 0.432 | 0.671 (inactive) | 0.155 | 0.0001 | 0.695 | 1.47 | 0.758 | 1.2 | 1.18 | 0.828
14 | C=C(C(=O)CC[C@@H](OC(=O)c1cccnc1)c1cccc(OCCO)c1)C(C)C | -0.176 | 0.437 (inactive) | 0.0286 | -0.141 | 0.14 | -0.588 | 1.3 | -0.588 | -0.114 | 0.297
15 | CN1C(=O)C2C(C1=O)C1C=C(CCCO)C2C(C2CC2)N1C (stereo not given) | 0.913 | 0.178 (inactive) | -0.16 | -0.149 | 0.839 | 0.746 | -0.67 | -0.293 | -0.338 | -1.39
16 | COc1ccc(CCNC(=O)[C@@H]2c3ccccc3C(=O)N(Cc3cc(F)cc(C(F)(F)F)c3)[C@H]2c2ccc(CO)cc2)cc1 | -0.0885 | -0.795 (inactive) | 0.249 | 0.207 | 0.753 | 2.1 | 1.51 | 1.03 | 0.0818 | 0.198
17 | CC(C)c1ccc(NN2C(C(O)C3=C[C@H]4C[C@@H](C3)C4(C)C)C=CC3C(=O)N(c4ccccc4)C(=O)C32)cc1 (stereo not given in full) | 0.97 | 0.378 (inactive) | 0.333 | 0.248 | 0.662 | 2.04 | 1.09 | 1.17 | 0.4 | 1.12
